Compound activity deposited in PubChem BioAssay by several laboratories.
Rows were chosen to be rich in hits. Some 6.6% of all compounds tested hit in one or more screens of this group.
Gli-Sufu antag: Gli-Sufu pathway antagonists, primary screen, luciferase luminescence, Sufu-KO-LIGHT cells, uHTS | inhibition, % at 5 µM | Sufu-KO-LIGHT fibroblasts, Gli luciferase reporter luminescence | 340,000 compounds, 0.74% hits;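 active means inhibition above about 55%, limit read from the data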;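 further: 0% = DMSO-treated cells and 100% = wells with medium but no cells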
Mdm2-MdmX inh: inhibitors of human Mdm2-MdmX association, primary screen, cell-based, luminescence, split luciferase, SaOS-2, uHTS; Protein Mdm4 (Homo sapiens) + E3 ubiquitin-protein ligase Mdm2 (Homo sapiens), …; SaOS-2 split-luciferase Mdm2/MdmX complementation; inhibition, % at 8 µM; 330,000 compounds, 3% hits; AID 485346, 2010;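 active means inhibition of at least 50% at 8 µM in the primary screen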
NR3A LBD binder: binders of NR3A ligand-binding domain, primary screen, biophysical, differential scanning fluorimetry, uHTS; Glutamate receptor ionotropic, NMDA 3A (GRIN3A) ligand-binding domain; NR3A LBD differential scanning fluorimetry, Tm shift; 0% = protein alone, 100% = glycine-bound protein; Tm shift relative to glycine control, % at 25 µM; 340,000 compounds, 2.5% hits;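 active means melting temperature shift of at least 10% of the positive control shift, at one fixed dose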
MPTP inh: mitochondrial permeability transition pore inhibitors, primary screen, biochemical, isolated mouse mitochondria, absorbance; Ca2+ swelling absorbance, 30 min; AID 602449, 2012; inhibition, % at 10 µM; 360,000 compounds, 1.4% hits;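 active means inhibition of 50% or more, scaled per plate between neutral and stimulator controls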;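 further: 0% = DMSO wells given calcium and 100% = 1 mM EGTA wells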
Beta apoptosis: inhibitors of cytokine-induced beta cell apoptosis, primary screen, luminescence; INS-1E cytokine-induced death, ATP luminescence, 48 h; percent of positive-control rescue, neutral wells zero; protection from apoptosis, % (test concentration not listed); 300,000 compounds, 0.8% hits;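 active means Every replicate reaches about 75%, or at least half do and their mean reaches it too, limit read from the data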;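 further: 0% = cytokine-treated negative control wells and 100% = positive control rescue; higher means more ATP so stronger rescue from cytokine killing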
CSC inhib: cancer stem cell viability inhibitors, primary screen, luminescence | cancer stem cell-like cells viability | inhibition, % at 7.5 µM | 300,000 compounds, 1.1% hits; in the data active means inhibition above about 75%; tested in HMLE shEcad cells
* marks the source's active call; other numbers are inactive results; . = no result given.

SMILES	Gli-Sufu antag	Mdm2-MdmX inh	NR3A LBD binder	MPTP inh	Beta apoptosis	CSC inhib
Cc1[nH]n(C(N)=S)c(=O)c1N=Nc1ccccc1C(F)(F)F	4	-27	10*	2	11	6
Cc1c(N(C)C(=O)C23CC4CC(CC(C4)C2)C3)c(=O)n(-c2ccccc2)n1C	-4	1	11*	6	0	7
CC(C)Sc1nsc2nc(=O)c(/C=C3\C=Nc4ccccc43)c(N)n12	-1	-3	25*	35	2	35
CCOc1ccc(S(=O)(=O)NCCC(=O)NCCOc2ccccc2)cc1	3	-5	65*	-1	-2	.
CCOC(=O)c1cnc(Nc2nc3ccccc3o2)nc1CN1CCN(C)CC1	-7	.	-4	-2	.	.
COc1ccc(CC(=O)Nc2cccc3c2CCCC3)cc1	-9	14	1	0	-1	-6
CCN(CC(=O)NCc1cccs1)C(=O)c1cccc(S(=O)(=O)Nc2ccccc2Cl)c1	-10	0	-1	0	5	-1
Cc1cccc2c1CC(C)(C)N=C2C1=C(O)CCCC1=O	-5	36	14*	-3	-7	-9
CCN1C(=NCCc2c[nH]c3ccccc23)N[C@@H](c2ccccc2)[C@H](C(=O)OC)[C@H]1C	12	25	1	-1	-2	6
COC(=O)Cn1c(=NC(=O)c2ccc(S(=O)(=O)N3CCOCC3)cc2)sc2cc(S(N)(=O)=O)ccc21	1	-12	-6	1	3	-7
O=C(CN1C(=O)NC2(CCCCC2)C1=O)N1CCN(S(=O)(=O)c2cccc([N+](=O)[O-])c2)CC1	8	0	-1	-1	-2	-4
O=C(O)Cc1ccc(NC(=O)c2ccc3c(c2)C(=O)N(CC2CCCO2)C3=O)cc1 (stereo unspecified)	0	23	11*	-1	5	-2
COc1ccc(NC(=O)CSc2cn[nH]n2)cc1OC	-10	-6	0	1	-6	7
CCOc1ccc(NC(=O)C(C)Oc2ccccc2C(=O)Nc2cccc(Cl)c2Cl)cc1 (stereo unspecified)	-13	19	12*	3	.	10
CC1(C)Cc2c(cnn2-c2ccccc2)C(NC(=O)CCc2ccc(=O)[nH]n2)C1 (stereo unspecified)	-3	9	13*	-1	4	-4
COc1ccc2c3c(cccc13)C(=O)CC2	18	.	-1	4	-20	36
Cc1nnc2nc(-c3ccccc3)nc(-c3ccccc3)n12	6	15	12*	-1	-5	8
Nc1c(Cl)ncnc1NCCO	-4	-1	-2	0	-6	-3
Cc1nc([N+](=O)[O-])c(C(=O)OCc2ccccc2Br)n1C	-15	7	-2	0	7	-10
CC(=O)Nc1cccc(NC(=O)c2ccc3[nH]c(C)c(C)c3c2)c1	-15	-21	28*	-3	2	2
COC(=O)c1cc2ccccc2c(-c2c(O)ccc3ccccc23)c1O	-4	-8	12*	2	1	27
COc1ccccc1-c1oc2ccccc2c1C#CC(C)(C)O	-5	15	-8	1	-6	16
O=C(/C=C\c1ccc2c(c1)OCO2)Nc1nnc(SCC(=O)OCc2ccccc2)s1	.	5	.	.	0	11
COc1ccc(C(=O)Nc2ccccc2C(=O)N/N=C/c2cccc3ccccc23)cc1	-120	-8	14*	10	42	59
CC(C)c1nc(NCc2ccccc2)c(C#N)c2c1CCCC2	-1	42	1	6	-6	7
SMILES	Gli-Sufu antag	Mdm2-MdmX inh	NR3A LBD binder	MPTP inh	Beta apoptosis	CSC inhib
Oc1ccc(N=Nc2ccc3c(c2)OCCO3)c(O)c1	-27	-76	-2	10	4	84*
CCc1ccc2oc(C(=O)N3CCN(c4ccc(OC)cc4)CC3)cc(=O)c2c1	14	-1	-2	-1	-4	-11
N#CC1=C(N)Oc2c(O)cc3ccccc3c2C1c1ccsc1 (stereo unspecified)	0	-10	12*	6	-6	67
COc1ccc(OCCSc2nnc(C)n2-c2ccccc2)cc1	40	16	-1	3	.	4
O=C(Nc1ccc(F)c(Cl)c1)C1CCN(c2ncnc3c2nc2n3CCCCC2)CC1	-3	47	-4	0	-10	-15
CC(=O)Nc1ccc(-c2csc(Nc3cccc(C)n3)n2)cc1	-83	.	26*	1	.	.
CCOc1ccccc1N=C1SC(CC(=O)Nc2ccc(OC)cc2OC)C(=O)N1CCC1=CCCCC1 (stereo unspecified)	-3	43	1	2	76*	14
Cc1ccc(NC(=O)c2ccc([N+](=O)[O-])o2)cc1S(=O)(=O)N1CCOCC1	14	18	-1	0	94*	2
Clc1ccc(-c2c[nH]c3ccccc23)nn1	0	4	18*	-1	-1	-6
O=C1C=C(N2CCN(C(=O)c3ccccc3)CC2)C2(CCCCC2)O1	-8	18	11*	-1	4	-4
Cc1ccc(NC(=O)CCNS(=O)(=O)c2ccc3c(c2)CCC(=O)N3)c(Br)c1	-4	5	0	-3	-3	3
COc1ccc(N2C(=O)C3CCCCC3C2=O)cc1NC(=O)c1ccccc1 (stereo unspecified)	0	6	39*	0	1	-11
Cc1cc(OCC(=O)NCc2ccccn2)c2c(C)c(C)c(=O)oc2c1	2	23	-1	0	-2	-30
CC1CCN(c2ccc(NC(=O)C3CCCN3S(=O)(=O)c3ccc(F)cc3)cc2)CC1 (stereo unspecified)	-2	29	-2	-1	34	.
CC(Sc1nnc2c(n1)[nH]c1ccccc12)C(=O)N(C)C1CCCCC1 (stereo unspecified)	51	31	-2	1	100*	10
CC1CCN(S(=O)(=O)c2ccc(NC(=O)[C@@H]3CCCC[C@@H]3C(=O)O)cc2)CC1	-20	29	0	1	4	.
COc1ccc(S(=O)(=O)Nc2ccc(S(=O)(=O)Nc3ccc(F)cc3)cc2)cc1C	-1	2	16*	4	1	12
O=C(OCc1ccc(COC(=O)c2ccc(O)cc2)cc1)c1ccc(O)cc1	-17	9	21*	3	-1	7
CCC(=O)N1CCc2cc(S(=O)(=O)CCC(=O)Nc3ccc(CC)cc3)ccc21	4	-3	1	0	6	-17
Cc1cc(-c2ccc(C)c(S(=O)(=O)NCCCN3CCN(c4ccccc4)CC3)c2)on1	47	7	-1	3	20	-10
